{"source": "PubChem BioAssay (NCATS)", "note": "Inconclusive results are not listed."}
{"experiment": "qHTS for identification of novel therapeutic agents for treatment of microphthalmiaassociated transcription factor (MiT) renal cell carcinoma (RCC) (AID 1963991)", "conditions": "TFE3-RCC UOK109 viability, CellTiter-Glo, 48 h; measured here: UOK109 Z-AUC; stronger effect = lower value", "procedure,_shortened": "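Three TFE3-fusion RCC lines (UOK109, UOK124, UOK145), 500 cells/well in complete medium, were treated with MIPE 4.0 compounds for 48 hours at 37 C. Viability was by CellTiter-Glo luminescence, normalized to DMSO (100%) and empty wells (0%); curves fitted over 11 concentrations.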"}
{"smiles": "CC[C@H]1OC(=O)[C@H](C)[C@@H](O[C@H]2C[C@@](C)(OC)[C@@H](O)[C@H](C)O2)[C@H](C)[C@@H](O[C@@H]2O[C@H](C)C[C@H](N(C)C)[C@H]2O)[C@](C)(O)C[C@H](C)C(=NOCOCCOC)[C@H](C)[C@@H](O)[C@]1(C)O", "z-score": 1.24}
{"smiles": "C[C@]12CCC3=C4CCC(=O)C=C4CC[C@@H]3[C@H]1CC[C@@]2(O)CC#N", "z-score": 0.693}
{"smiles": "C[C@@H](O)[C@H]1C(=O)N2C(C(=O)OCOC(=O)C(C)(C)C)=C(SC3CN(C4=NCCS4)C3)[C@H](C)[C@H]12", "z-score": 1.65}
{"smiles": "COc1ccc(C=CC(=O)Nc2ccccc2C(=O)O)cc1OC", "z-score": 0.299}
{"smiles": "C[C@@H]1O[C@@H](O[C@H]2CC[C@@]3(C)[C@H](CC[C@@H]4[C@H]3C[C@@H](O)[C@]3(C)[C@@H](C5=CC(=O)OC5)CC[C@]43O)C2)C[C@H](O)[C@@H]1O[C@H]1C[C@H](O)[C@H](O[C@H]2C[C@H](O)[C@@H](O)[C@@H](C)O2)[C@H](C)O1", "note": "(stereo in doubt)", "z-score": -2.46}
{"smiles": "CO[C@H]1/C=C\\O[C@@]2(C)Oc3c(C)c(O)c4c(O)c(c(C=NN5CCN(C6CCCC6)CC5)c(O)c4c3C2=O)NC(=O)C(C)=CC=C[C@H](C)[C@H](O)[C@@H](C)[C@@H](O)[C@@H](C)[C@H](OC(C)=O)[C@H]1C", "z-score": -1.72}
{"smiles": "CN(C)c1nc(Cc2ccc(NC(=O)c3ccc(C(F)(F)F)cc3)cc2)nc(N(C)C)c1CC(=O)O", "z-score": 0.568}
{"smiles": "CC1(C)[C@H]2CC[C@]3(C)[C@@H](C(=O)C=C4[C@@H]5C[C@@](C)(C(=O)O)CC[C@]5(C)CC[C@]43C)[C@@]2(C)CC[C@@H]1O", "z-score": 0.727}
{"smiles": "C[C@@H]1CCO[C@H]2Cn3cc(C(=O)NCc4ccc(F)cc4F)c(=O)c(O)c3C(=O)N12", "z-score": 0.807}
{"smiles": "CN[C@H]1[C@@H](O[C@@H]2[C@H](O[C@@H]3[C@@H](O)[C@@H](O)[C@@H](N=C(N)N)[C@@H](O)[C@@H]3N=C(N)N)O[C@H](C)[C@@]2(O)C=O)O[C@@H](CO)[C@@H](O)[C@H]1O", "z-score": 2.74}
{"smiles": "O=C(O)C1=NC(C(=O)O)CC(C=CN2c3cc(O)c(OC4OC(CO)C(O)C(O)C4O)cc3CC2C(=O)O)=C1", "note": "(centres undefined)", "z-score": 1.58}
{"smiles": "COc1cc(C=CC(=O)O)ccc1O", "z-score": -0.0784}
{"smiles": "CNC1[C@H](O)C(O[C@@H]2C(O)C(O[C@H]3O[C@H]([C@@H](C)NC)CC[C@H]3N)[C@@H](N)C[C@H]2N)OC[C@]1(C)O", "note": "(some centres undefined)", "z-score": 0.654}
{"smiles": "CO[C@H]1C=CO[C@@]2(C)Oc3c(C)c(O)c4c(O)c(c(C=NN5CCN(C)CC5)c(O)c4c3C2=O)NC(=O)C(C)=CC=C[C@H](C)[C@H](O)[C@@H](C)[C@@H](O)[C@@H](C)[C@H](OC(C)=O)[C@H]1C", "z-score": 2.16}
{"smiles": "CCC=CC[C@H]1C(=O)CC[C@@H]1CC(=O)OC", "z-score": -0.107}
{"smiles": "CCCCCOC(=O)Nc1nc(=O)n([C@@H]2O[C@H](C)[C@@H](O)C2O)cc1F", "note": "(some centres undefined)", "z-score": 0.259}
{"smiles": "CO[C@H]1O[C@@H]2O[C@@]3(C)CC[C@@H]4[C@@H](C)CC[C@@H]([C@H]1C)[C@@]24OO3", "z-score": 1.01}
{"smiles": "CC(=O)OCC(=O)[C@@]12OC(C)(C)O[C@H]1C[C@H]1[C@@H]3C[C@H](F)C4=CC(=O)C=C[C@]4(C)[C@@]3(F)[C@@H](O)C[C@@]12C", "z-score": 0.123}
{"smiles": "O=C(c1ccc(C(=O)N2CCC(N3CCCC3)CC2)c(Nc2ccccc2)c1)N1CCC(N2CCCC2)CC1", "z-score": 0.9}
{"smiles": "CCNC(=O)CCCC=CC[C@@H]1[C@H](C=CC(O)CCc2ccccc2)[C@@H](O)C[C@@H]1O", "note": "(some centres undefined)", "z-score": 1.02}
{"smiles": "CCN1C[C@H](C)n2c(c(O)c3c(=O)n(Cc4ccc(F)c(Cl)c4)nc(C(=O)NC)c32)C1=O", "z-score": 0.808}
{"smiles": "N=C1SC(=Cc2ccc(-c3ccc4c(c3)C(=O)NC4=O)o2)C(=O)N1c1ccc(Br)cc1", "z-score": 0.374}
{"smiles": "CC(C)=CCCC(C)=CCCC(C)=CCCC(C)=CCCC(C)=CCCC(C)=CCCC(C)=CCCC(C)=CCCC(C)=CCO", "z-score": 0.865}
{"smiles": "COc1cc(CNC(=O)CCCCC=CC(C)C)ccc1O", "z-score": 0.273}
{"smiles": "C[C@H](c1ccc(F)cc1CCCC(=O)O)N(c1cc(F)ccc1F)S(=O)(=O)c1ccc(Cl)cc1", "z-score": 0.174}
{"smiles": "CO[C@H]1/C=C\\O[C@@]2(C)Oc3c(C)c(O)c4c(O)c(c5c(nc6cc(C)ccn65)c4c3C2=O)NC(=O)C(C)=CC=C[C@H](C)[C@H](O)[C@@H](C)[C@@H](O)[C@@H](C)[C@H](OC(C)=O)[C@H]1C", "z-score": 0.788}
{"smiles": "CC[C@]1(O)C[C@H]2CN(CCC3=c4ccccc4=N[C]3[C@@](C(=O)OC)(c3cc4c(cc3OC)N(C)[C@H]3[C@@](O)(C(N)=O)[C@H](O)[C@]5(CC)C=CCN6CC[C@]43[C@@H]65)C2)C1", "z-score": -0.8}
{"smiles": "O=c1[nH]c(=O)n([C@H]2C[C@@H](O)[C@@H](CO)O2)cc1I", "z-score": 0.108}
{"smiles": "CCCCC[C@H](O)C=C[C@H]1[C@H](O)CC(=O)[C@H]1CCCCCCC(=O)O", "z-score": 1.1}
{"smiles": "C=CC[N+]1([C@H]2C[C@H]3[C@@H]4CC[C@H]5C[C@H](O)[C@@H](N6CCOCC6)C[C@]5(C)[C@@H]4CC[C@]3(C)[C@H]2OC(C)=O)CCCC1", "z-score": 0.798}
{"smiles": "C[C@]12C=CC(=O)C=C1CC[C@@H]1[C@@H]2[C@@H](O)C[C@@]2(C)[C@@H]1CC[C@]2(O)C(=O)CO", "z-score": 0.748}
{"smiles": "COc1ccc2c(c1)CC[C@H]1[C@@H]2CC[C@]2(C)[C@@H](NCCCCCCN3C(=O)C=CC3=O)CC[C@H]12", "z-score": 1.13}
{"smiles": "CCOC(=O)[C@H]1O[C@H]1C(=O)N[C@@H](CC(C)C)C(=O)NCCC(C)C", "z-score": 0.719}
{"smiles": "CC=C1C2C=C(C)CC1(N)c1ccc(=O)[nH]c1C2", "note": "(centres undefined)", "z-score": 0.936}
